High-throughput results from PubChem.
A selection: hits, their analogues and other compounds. The true share with any hit is near 2.8%.
PI5P4Ka inh – qHTS for Inhibitors of phosphatidylinositol 5-phosphate 4-kinase (PI5P4K); Phosphatidylinositol 5-phosphate 4-kinase type-2 alpha (Homo sapiens), P48426; PI5P4Kalpha enzyme, ADP-Glo luminescence, 60 min; hits give low values; max response, %; 1.2% of 330,000 active; active means max response of -50% or lower; inconclusive means between -30% and -50%; inactive means -30% or higher; further: value at the top dose of about 77 µM; on the % scale 0 is the no-effect control and ±100 the full control effect
Target sequence (P48426 whole entry, looked up): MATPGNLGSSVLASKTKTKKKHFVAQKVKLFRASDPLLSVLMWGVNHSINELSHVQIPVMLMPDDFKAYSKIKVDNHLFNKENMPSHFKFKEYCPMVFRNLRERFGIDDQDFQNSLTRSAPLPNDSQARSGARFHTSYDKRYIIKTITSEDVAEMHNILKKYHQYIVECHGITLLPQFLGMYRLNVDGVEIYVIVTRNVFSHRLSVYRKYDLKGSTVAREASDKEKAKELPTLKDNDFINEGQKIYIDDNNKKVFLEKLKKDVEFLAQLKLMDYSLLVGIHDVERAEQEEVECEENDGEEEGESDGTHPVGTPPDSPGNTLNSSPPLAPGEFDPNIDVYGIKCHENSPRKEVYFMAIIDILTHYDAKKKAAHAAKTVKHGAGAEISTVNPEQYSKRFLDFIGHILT
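Reactions run in 0.038 M HEPES pH 7.4, 0.28 mM EGTA, 0.1% CHAPS and 5% DMSO, with PI5P4Kalpha, substrate, compound and 5 microM ATP final, one hour at room temperature. Readout is ADP-Glo luminescence.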
POLK inh – qHTS for Inhibitors of Polymerase Kappa. DNA polymerase kappa (Homo sapiens), Q9UBT6. purified Pol kappa, fluorescent DNA synthesis assay, 10 min. Potency, µM (highest dose often 107 µM), inactives show at the highest dose activity, negative = inhibition, actives largely listed as inhibitors. 0.53% of 400,000 active; further: potency means the concentration at half of the fitted maximal effect; on the % scale 0 is the no-effect control and ±100 the full control effect
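Kinetic fluorescence readout at 0 and 10 min followed reaction start with substrate at 50 nM final. Beforehand, enzyme (10 nM Pol kappa) stood 15 min with compound at room temperature; buffer-only wells were negative controls.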
POLB inh – qHTS Assay for Inhibitors of DNA Polymerase Beta; P06746; Pol beta primer extension/strand displacement, fluorescence kinetic; Potency, µM (titrated, usually from 114 µM), inactives show at the highest dose activity change, negative = inhibition, usual class: inhibitors; 1.3% of 340,000 active; further: potency means the concentration at half of the fitted maximal effect; on the % scale 0 is the no-effect control and ±100 the full control effect
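Values derive from four-parameter Hill fits of normalized kinetic data: reads at 0 and 10 min following addition of 50 nM substrate to 10 nM Pol beta preincubated 15 min with compound.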
POLH inh – qHTS for Inhibitors of Polymerase Eta | DNA polymerase eta (Homo sapiens), Q9Y253 | recombinant Pol eta, fluorescent DNA replication assay | Potency, µM (titrated, usually from 114 µM), for the others: top-dose activity change, negative = inhibition, usual class: inhibitors | 1.2% of 390,000 active; further: potency means the concentration at half of the fitted maximal effect; on the % scale 0 is the no-effect control and ±100 the full control effect
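Fluorescent replication assay: 50 nM final substrate added after a 15 min room-temperature compound preincubation with 10 nM enzyme. Signal taken at 0 min and again at 10 min.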
WRN helicase inh – qHTS for Inhibitors of WRN Helicase; WRN helicase unwinding, fluorescent forked duplex, kinetic; Potency, µM (series often up to 114 µM), inactives show top-dose activity change, negative = inhibition, actives largely listed as inhibitors; 0.46% of 360,000 active; AID 651768, 2012; Bifunctional 3'-5' exonuclease/ATP-dependent helicase WRN (Homo sapiens), Q14191; further: potency means the concentration at half of the fitted maximal effect; on the % scale 0 is the no-effect control and ±100 the full control effect; nearly all actives have a fitted effect of over 55% in size
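Fluorescence dequenching readout, ex 525 nm/em 598 nm, kinetic mode: forked duplex DNA (100 nM final) with adjacent fluorophore and quencher unwound by WRN (20 nM final) with 2 mM ATP. Compound preincubation 15 min, room temperature.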
Pol iota inh – qHTS for Inhibitors of Polymerase Iota; DNA polymerase iota (Homo sapiens), Q9UNA4; Pol iota fluorescent replication assay, 10 min; Potency, µM (top dose mostly 115 µM), without a hit: top-dose activity, negative = inhibition, hits mostly inhibitors; 1% of 390,000 active; further: potency means the concentration at half of the fitted maximal effect
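Fluorescent replication assay read twice, at 0 min and 10 min after adding 50 nM (final) substrate. Enzyme (10 nM) and compounds were first incubated 15 min at room temperature; enzyme-free buffer wells were negative controls.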
* marks the source's active call; other numbers are inactive results; ? = inconclusive; · = not tested or not shown; ! = not confirmed by another sample; [ ] = remark or other dose. Unless noted, the call rests on the fitted dose curve; in most records, active means well fitted curve in the direction sought with a large enough effect; inconclusive means small, poorly fitted or top-dose-only effect, or another doubt; inactive means no such curve, though single readings can be large; an effect the other way counts as inactive or inconclusive.

SMILES	PI5P4Ka inh	POLK inh	POLB inh	POLH inh	WRN helicase inh	Pol iota inh
CCOC(=O)CCCc1cc[c]([Sb](=[O])([OH])[OH])cc1	·	0.71µM*	·	·	·	1µM*
Cn1cc(/C=C2\C(=O)NC(=O)N(c3ccccc3)C2=O)c2ccccc21	3	-19%	-7%	25µM*	-12%[11.6 µM]	?
CN1C(=O)/C(=C/c2ccc(Cl)s2)C(=O)NC1=S	-80*	-24%	4%	?	14µM*	?
CC[C@H](C)/C=C(C)/C=C/C1=CC2=C(Cl)C(=O)[C@@](C)(OC(C)=O)C(=O)C2=CO1	-87*	?	·	20µM*	45µM*	?
O=C1NC(=S)NC(=O)C1=Cc1ccc(OCC(=O)N2CCCC2)cc1	-54*	-34%	50µM*	?	-7%	?
CN1C(=O)C(=Cc2ccccc2OCc2ccc(Cl)cc2)C(=O)N(C)C1=O	-12	-9%	0%	-3%	-24%[57.1 µM]	55%
CCCCC/C=C\C/C=C\C/C=C\C/C=C\CCCC(N)=O	·	2%[19.4 µM]	·	·	·	·
Cc1c(C=C2C(=O)NC(=O)NC2=O)c(=O)n(-c2ccccc2)n1C	-18	-21%	-13%	-16%	-10%	162%
CCOc1ccc2cc(C#N)c(=O)oc2c1	·	13%[60.1 µM]	·	·	·	·
CCOc1ccc(CCNC(=O)c2cc3c(-c4cccc(OC)c4)nn(C)c3s2)cc1OCC	·	?	4%	-19%	·	-16%
CCOC(=O)Cn1cc(C=C2C(=O)N(C)C(=O)N(C)C2=O)c2ccccc21	-5	71%	8%	-9%	-17%	31%
COc1ccc2c(c1OC)CN(C)CCc1cc3c(cc1C(=O)C2)OCO3	-6	-16%	-17%	-4%	-3%	126%
ClCCN(CCCl)c1ccc(C=Nc2ccc(/C=C/c3ccncc3)cc2)cc1	·	-14%	·	·	·	3%
COc1ccc(Nc2c(-c3cc(Br)ccc3O)nc3ncccn23)cc1OC	·	3%	2%	?	·	-6%
CC(=O)C(O)C(c1ccccc1)c1c(O)c2ccccc2oc1=O (stereo not given)	·	15%[60.1 µM]	·	·	·	·
COc1ccc(N=Cc2c(O)n(-c3ccc(C)cc3)c(=O)[nH]c2=O)cc1	0	0%	99%	0%	0%	-12%
O=C(N/N=C/c1c(O)n(-c2ccccc2)c(=S)[nH]c1=O)c1ccccc1	-54*	0%	-19%	-10%	-12%	58%
O=C(C1CCCN(S(=O)(=O)c2ccc(F)cc2)C1)N1CCOCC1 (stereo not given)	2	7%	·	-11%	8%	48%
Cc1ccc(-n2c(C)cc(/C=C3/C(=O)NC(=O)N(C)C3=O)c2C)cc1	-2	-10%	5%	-3%	-3%	?
CCCCCCCCc1ccc(O)cc1	70	-30%	·	-18%	-13%	-9%
O=C1C=CC(=O)C(Cl)=C1	·	16µM*	·	·	·	·
CCOP(=S)(OCC)SCSc1ccc(Cl)cc1	·	15µM*	·	·	·	·
COc1ccc(Cc2c(O)[nH]c(=S)[nH]c2=O)cc1	-56*	-9%	9%	15%	-36%	-4%
CCCCCn1c(NC(=O)c2ccco2)c(C(=O)OCC)c2nc3ccccc3nc21	2	-18%	-8%	22µM*	?	1.4µM*
O=C1NC(=O)N(Cc2ccccc2Cl)C(=O)/C1=C/c1cccs1	?	-21%	7%	?	?	?
SMILES	PI5P4Ka inh	POLK inh	POLB inh	POLH inh	WRN helicase inh	Pol iota inh
C[C@]12CC[C@@H]3c4ccc(OC(=O)N(CCCl)CCCl)cc4CC[C@H]3[C@@H]1CC[C@@H]2O	·	8.9µM*	·	·	·	·
O=C=NCCCCN=C=O	·	-1%[60.1 µM]	·	·	·	·
C[C@H](N)C(=O)NCC(=O)N[C@H]1CSSC[C@@H](C(=O)O)NC(=O)[C@H](CO)NC(=O)[C@H]([C@@H](C)O)NC(=O)[C@H](Cc2ccccc2)NC(=O)[C@H]([C@@H](C)O)NC(=O)[C@H](CCCCN)NC(=O)[C@H](Cc2c[nH]c3ccccc23)NC(=O)[C@H](Cc2ccccc2)NC(=O)[C@H](Cc2ccccc2)NC(=O)[C@H](CC(N)=O)NC(=O)[C@H](CCCCN)NC1=O	·	5%[60.1 µM]	·	·	·	·
Cc1cc(=O)n2[nH]c(C)cc2n1	13	-16%	28%	-2%	-3%[57.1 µM]	75%
CNc1ccc2oc(C[C@@H]3OC4(CC[C@@H]3C)O[C@H]([C@@H](C)C(=O)c3ccc[nH]3)[C@H](C)C[C@H]4C)nc2c1C(=O)O (stereo not given in full)	·	-3%[19.4 µM]	·	·	·	·
COc1ccc(CCn2c(NN=C3CCCCC3)nc3c2c(=O)[nH]c(=O)n3C)cc1	?	-18%	-23%	?	-5%	18µM*
CNC(C)C#Cc1ccc2oc3cc(C)c(C)cc3c(=O)c2c1 (stereo not given)	6	19%	·	-16%	2%	8.9µM*
O=C1NC(=S)N(c2ccc(F)cc2)C(=O)/C1=C/c1ccco1	·	·	0.56µM*	·	·	·
Cc1ccc(-n2sc3ccccc3c2=O)cc1	-104*	-7%	34%	-19%	?	-3%
Cc1cc(N2CCOCC2)ccc1/C=C1\C(=O)NC(=O)N(c2ccccc2)C1=O	-26	-5%	-18%	-7%	-6%	-20%
CCOC(=O)c1c(NS(=O)(=O)c2ccccc2)n(CCCOC)c2nc3ccccc3nc12	1	-22%	1%	?	-30%	1.1µM*
CCCCC/C=C\C/C=C\C/C=C\C/C=C\CCCC(=O)NCCCC(=O)O	·	14µM*	·	·	·	·
Cc1ccc(C=C2C(Cl)=C(Cl)C(Cl)=C2Cl)cc1	?	16µM*	4µM*	11µM*	45µM*	2.8µM*
N#C/C(=C\c1ccc(O)c(O)c1)C(=O)NCCCNC(=O)/C(C#N)=C/c1ccc(O)c(O)c1	·	0.3µM*	0.13µM*	0.11µM*	·	0.11µM*
Cc1ccsc1/C=C1\C(=O)NC(=S)N(C)C1=O	-84*	3%	25%	-17%	50µM*	?
